PubChem BioAssay (EPA / NIEHS)
Active and inactive are the calls of the source. How the source made its calls: active means hit-call score of the fitted dose curve at least 0.9, where 1 is the maximum; inactive means score below 0.9.

What was measured:
Conditions in all cases: primary human HUVEC with PBMC; actives raise or lower the signal
[1] = read-out: Monocyte Chemoattractant Protein-1 (MCP1), CCL2 (gene 6347); assay: BSK_LPS_MCP1: BioMAP Diversity Plus: LPS Assay for Monocyte Chemoattractant Protein-1 (MCP1) Biomarker Activity (AID 2283081);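 on AC50: secreted MCP-1 protein quantified by ELISA in culture supernatant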
Outline: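 HUVEC plus PBMC co-culture (human primary cells, LPS system) exposed to test chemical for 24 h; MCP-1 measured by ELISA. Bidirectional curve fitting against DMSO baseline; parallel SRB total-protein staining flags overt cytotoxicity.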

[2] = BSK_LPS_PGE2: BioMAP Diversity Plus: LPS Assay for Prostaglandin E2 (PGE2) Biomarker Activity (AID 2283082);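 on AC50: secreted prostaglandin E2 measured by ELISA in LPS-stimulated co-culture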
Outline: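 Endpoint derived from bidirectional curve fitting versus DMSO of ELISA-measured PGE2 in LPS-stimulated human primary vascular co-culture (HUVEC with PBMC) harvested at 24 h.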

[3] = read-out: Tissue Factor, F3 (gene 2152); assay: BSK_LPS_TissueFactor: BioMAP Diversity Plus: LPS Assay for Tissue Factor Biomarker Activity (AID 2283084)
Outline: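 Human umbilical vein endothelial cells co-cultured with peripheral blood mononuclear cells were dosed and stimulated with LPS. Cell-surface CD142 was quantified by ELISA at 24 h. Activity was fitted bidirectionally against DMSO baseline.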

[4] = read-out: Tumor necrosis factor (Homo sapiens) (UniProt P01375); assay: BSK_LPS_TNFa: BioMAP Diversity Plus: LPS Assay for Tumour Necrosis Factor alpha (TNFa) Biomarker Activity (AID 2283085)
Outline: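 Primary human vascular co-culture of HUVEC and PBMC; TNFa ELISA 24 h after treatment, analysed as increase or decrease relative to DMSO control.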

[5] = read-out: Vascular cell adhesion molecule 1 (VCAM1), VCAM1 (gene 7412); assay: BSK_LPS_VCAM1: BioMAP Diversity Plus: LPS Assay for Vascular cell adhesion molecule 1 (VCAM1) Biomarker Activity (AID 2283086)
Outline: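 Primary human vascular co-culture (umbilical vein endothelium plus PBMC) stimulated with LPS received chemical; 24 h later VCAM-1 was read by ELISA. Overt cytotoxicity was assessed by sulforhodamine B staining of parallel cultures at the same time point.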

CD38, CD38 (gene 952) = assay: BSK_SAg_CD38: BioMAP Diversity Plus: SAg Assay for CD38 Biomarker Activity (AID 2283087)
Outline: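 Fluorescence ELISA of cell-surface CD38 served as the read-out, with either increase or decrease fitted against DMSO controls. Cells were a human umbilical vein endothelium plus PBMC co-culture under SEB/TSST-1 stimulation, measured 24 h after dosing.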

CD40, CD40 (gene 958) = assay: BSK_SAg_CD40: BioMAP Diversity Plus: SAg Assay for CD40 Biomarker Activity (AID 2283088)
Outline: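 Human umbilical vein endothelial cells co-cultured with PBMC; CD40 levels measured by ELISA with fluorescence read-out 24 h after chemical dosing. Gain or loss of signal fitted bidirectionally against DMSO baseline.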

CD69, CD69 (gene 969) = assay: BSK_SAg_CD69: BioMAP Diversity Plus: SAg Assay for CD69 Biomarker Activity (AID 2283089);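 on AC50: cell surface CD69 protein quantified by ELISA with fluorescence detection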
Outline: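 HUVEC co-cultured with PBMC were dosed with chemical, and CD69 was measured by ELISA with fluorescence read-out 24 h later. Bidirectional curve fitting used DMSO as negative control and activity baseline.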

[6] = read-out: Monocyte Chemoattractant Protein-1 (MCP1), CCL2 (gene 6347); assay: BSK_SAg_MCP1: BioMAP Diversity Plus: SAg Assay for Monocyte Chemoattractant Protein-1 (MCP1) Biomarker Activity (AID 2283090)
Outline: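 MCP-1 levels in the endothelial–PBMC SAg co-culture were quantified by ELISA at 24 h post-dosing; both increases and decreases versus DMSO scored. Cytotoxicity monitored by SRB total protein in parallel cultures.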

Sequence of Tumor necrosis factor (Homo sapiens) (P01375 whole entry, looked up): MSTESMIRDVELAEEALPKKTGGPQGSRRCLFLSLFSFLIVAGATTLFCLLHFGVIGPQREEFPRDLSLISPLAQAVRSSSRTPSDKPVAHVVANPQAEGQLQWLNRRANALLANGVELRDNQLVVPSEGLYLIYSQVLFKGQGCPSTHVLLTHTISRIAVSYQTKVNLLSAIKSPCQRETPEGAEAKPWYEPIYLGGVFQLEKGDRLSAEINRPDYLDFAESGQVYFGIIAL

For CC(C)(OO)c1ccccc1, the outcome [1] was “inactive”, the outcome [2] was “inactive” and the outcome [3] was “inactive”. The outcome [4] was “inactive”, the outcome [5] was “inactive” and the outcome (CD38, CD38 (gene 952)) was “inactive”. For the same compound, the outcome (CD40, CD40 (gene 958)) was “inactive”, the outcome (CD69, CD69 (gene 969)) was “inactive” and the outcome [6] was “inactive”.

For CCOC(=O)/C=C(C)/C=C/C[C@@H](C)CCCC(C)C, the AC50 [1] was 30.7 µM (active), the AC50 [2] was 10.1 µM (active) and the AC50 [3] was 29.2 µM (active). The AC50 [4] was 33.2 µM (active), the AC50 [5] was 25.7 µM (active) and the AC50 (CD38, CD38 (gene 952)) was 30.7 µM (active). The AC50 (CD40, CD40 (gene 958)) was 25.8 µM (active), the AC50 (CD69, CD69 (gene 969)) was 20 µM (active) and the AC50 [6] was 29 µM (active).

In the case of COC(=O)c1sccc1S(=O)(=O)NC(=O)Nc1nc(C)nc(OC)n1, the outcome [1] is reported as “inactive”, the outcome [2] is reported as “inactive” and the outcome [3] is reported as “inactive”. For the same compound, the outcome [4] was “inactive”, the outcome [5] was “inactive” and the outcome (CD38, CD38 (gene 952)) was “inactive”. For the same compound, the outcome (CD40, CD40 (gene 958)) was “inactive”, the outcome (CD69, CD69 (gene 969)) was “inactive” and the outcome [6] was “inactive”.

With CC(C)CCCCCCOC(=O)c1ccccc1C(=O)OCCCCCCC(C)C the outcome [1] was “inactive”, the outcome [2] was “inactive” and the outcome [3] was “inactive”. The outcome [4] was “inactive”, the outcome [5] was “inactive” and the outcome (CD38, CD38 (gene 952)) was “inactive”. For the same compound, the outcome (CD40, CD40 (gene 958)) was “inactive”, the outcome (CD69, CD69 (gene 969)) was “inactive” and the outcome [6] was “inactive”.

In the case of CCOP(=S)(OCC)Oc1ccc(S(C)=O)cc1 (configuration not stated), the outcome [1] is reported as “inactive”, the outcome [2] is reported as “inactive” and the outcome [3] is reported as “inactive”. The outcome [4] was “inactive”, the outcome [5] was “inactive” and the outcome (CD38, CD38 (gene 952)) was “inactive”. The outcome (CD40, CD40 (gene 958)) was “inactive”, the outcome (CD69, CD69 (gene 969)) was “inactive” and the outcome [6] was “inactive”.

For CCCCCCCCC(=O)NCc1ccc(O)c(OC)c1, the outcome [1] was “inactive”, the AC50 [2] was 12.8 µM (active) and the outcome [3] was “inactive”. The outcome [4] was “inactive”, the outcome [5] was “inactive” and the outcome (CD38, CD38 (gene 952)) was “inactive”. For the same compound, the outcome (CD40, CD40 (gene 958)) was “inactive”, the outcome (CD69, CD69 (gene 969)) was “inactive” and the outcome [6] was “inactive”.

In the case of O=[N+]([O-])c1ccc2c3c(cccc13)CC2, the outcome [1] is reported as “inactive”, the outcome [2] is reported as “inactive” and the outcome [3] is reported as “inactive”. The outcome [4] was “inactive”, the outcome [5] was “inactive” and the AC50 (CD38, CD38 (gene 952)) was 20 µM (active). The outcome (CD40, CD40 (gene 958)) was “inactive”, the outcome (CD69, CD69 (gene 969)) was “inactive” and the outcome [6] was “inactive”.

For C(=NC1CCCCC1)=NC1CCCCC1, the AC50 [1] was 30 µM (active), the outcome [2] was “inactive” and the AC50 [3] was 34.8 µM (active). For the same compound, the AC50 [4] was 35.1 µM (active), the AC50 [5] was 30.4 µM (active) and the AC50 (CD38, CD38 (gene 952)) was 14.1 µM (active). For the same compound, the AC50 (CD40, CD40 (gene 958)) was 17.3 µM (active), the AC50 (CD69, CD69 (gene 969)) was 7.97 µM (active) and the AC50 [6] was 19.3 µM (active).

In the case of COc1cc(OC)nc(NC(=O)NS(=O)(=O)c2ncccc2C(=O)N(C)C)n1, the outcome [1] is reported as “inactive”, the outcome [2] is reported as “inactive” and the outcome [3] is reported as “inactive”. For the same compound, the outcome [4] was “inactive”, the outcome [5] was “inactive” and the outcome (CD38, CD38 (gene 952)) was “inactive”. For the same compound, the outcome (CD40, CD40 (gene 958)) was “inactive”, the outcome (CD69, CD69 (gene 969)) was “inactive” and the outcome [6] was “inactive”.

In the case of BrCCBr, the outcome [1] is reported as “inactive”, the outcome [2] is reported as “inactive” and the outcome [3] is reported as “inactive”. For the same compound, the outcome [4] was “inactive”, the outcome [5] was “inactive” and the outcome (CD38, CD38 (gene 952)) was “inactive”. For the same compound, the outcome (CD40, CD40 (gene 958)) was “inactive”, the outcome (CD69, CD69 (gene 969)) was “inactive” and the outcome [6] was “inactive”.

With Oc1ccc(-c2ccccc2)cc1 the outcome [1] was “inactive”, the outcome [2] was “inactive” and the outcome [3] was “inactive”. For the same compound, the outcome [4] was “inactive”, the outcome [5] was “inactive” and the outcome (CD38, CD38 (gene 952)) was “inactive”. For the same compound, the outcome (CD40, CD40 (gene 958)) was “inactive”, the outcome (CD69, CD69 (gene 969)) was “inactive” and the outcome [6] was “inactive”.

In the case of O=Cc1cccc(Oc2ccccc2)c1, the outcome [1] is reported as “inactive”, the outcome [2] is reported as “inactive” and the outcome [3] is reported as “inactive”. For the same compound, the outcome [4] was “inactive”, the outcome [5] was “inactive” and the outcome (CD38, CD38 (gene 952)) was “inactive”. The outcome (CD40, CD40 (gene 958)) was “inactive”, the outcome (CD69, CD69 (gene 969)) was “inactive” and the outcome [6] was “inactive”.

For CCOP(=S)(OCC)SCSP(=S)(OCC)OCC, the outcome [1] was “inactive”, the outcome [2] was “inactive” and the outcome [3] was “inactive”. The outcome [4] was “inactive”, the outcome [5] was “inactive” and the outcome (CD38, CD38 (gene 952)) was “inactive”. For the same compound, the outcome (CD40, CD40 (gene 958)) was “inactive”, the outcome (CD69, CD69 (gene 969)) was “inactive” and the outcome [6] was “inactive”.

For COP(=S)(OC)Oc1ccc(Sc2ccc(OP(=S)(OC)OC)cc2)cc1, the AC50 [1] was 12.5 µM (active), the AC50 [2] was 9.58 µM (active) and the outcome [3] was “inactive”. For the same compound, the outcome [4] was “inactive”, the outcome [5] was “inactive” and the AC50 (CD38, CD38 (gene 952)) was 14.5 µM (active). The AC50 (CD40, CD40 (gene 958)) was 14.8 µM (active), the AC50 (CD69, CD69 (gene 969)) was 13.6 µM (active) and the AC50 [6] was 26.9 µM (active).

For O=C(O)C(Cl)(Cl)Cl, the outcome [1] was “inactive”, the outcome [2] was “inactive” and the outcome [3] was “inactive”. For the same compound, the outcome [4] was “inactive”, the outcome [5] was “inactive” and the outcome (CD38, CD38 (gene 952)) was “inactive”. For the same compound, the outcome (CD40, CD40 (gene 958)) was “inactive”, the outcome (CD69, CD69 (gene 969)) was “inactive” and the outcome [6] was “inactive”.

In the case of Cn1sc(Cl)cc1=O, the AC50 [1] is reported as 35.2 µM (active), the outcome [2] is reported as “inactive” and the outcome [3] is reported as “inactive”. The AC50 [4] was 31.2 µM (active), the AC50 [5] was 29.3 µM (active) and the AC50 (CD38, CD38 (gene 952)) was 31.3 µM (active). For the same compound, the AC50 (CD40, CD40 (gene 958)) was 26.4 µM (active), the AC50 (CD69, CD69 (gene 969)) was 26.4 µM (active) and the AC50 [6] was 30.7 µM (active).

For NC(=S)Nc1ccccc1, the outcome [1] was “inactive”, the outcome [2] was “inactive” and the outcome [3] was “inactive”. For the same compound, the outcome [4] was “inactive”, the outcome [5] was “inactive” and the outcome (CD38, CD38 (gene 952)) was “inactive”. The outcome (CD40, CD40 (gene 958)) was “inactive”, the outcome (CD69, CD69 (gene 969)) was “inactive” and the outcome [6] was “inactive”.

For COP(=S)(OC)Oc1cc(Cl)c(Cl)cc1Cl, the outcome [1] was “inactive”, the outcome [2] was “inactive” and the outcome [3] was “inactive”. For the same compound, the AC50 [4] was 32.6 µM (active), the outcome [5] was “inactive” and the outcome (CD38, CD38 (gene 952)) was “inactive”. The outcome (CD40, CD40 (gene 958)) was “inactive”, the outcome (CD69, CD69 (gene 969)) was “inactive” and the outcome [6] was “inactive”.
